Screens (PubChem BioAssay)
The list is not random: actives were taken first. Their share in the collection is about 0.5%.
Tat transport = E. coli Tat export inhibitors, primary screen, MC4100, TorA-mCherry reporter, fluorescence, single point; hit rate 0.036% among 340,000; AID 488895, 2010; inhibition, % at 10 µM;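 active = mean replicate inhibition at least 50% and at least half of replicates individually reaching 50%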;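 also: exported cargo escapes ClpAP degradation while cytoplasmic cargo is degraded and loses fluorescence; 0% = median of neutral control wells and 100% = median of NaSCN control wells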
phage Ecoli inh = growth loss of phage-infected E. coli, primary screen, RecBCD inhibitor project, absorbance, with phage, HTS; inhibition, % at 11.9 µM; hit rate 0.26% among 360,000; AID 651602, 2012; in the data active = inhibition above about 11%
E coli growth-1 = E. coli V3065 growth inhibition, primary screen, counter-screen for AddAB inhibitor project, absorbance, OD600; 18 h; inhibition, % at 11.9 µM; hit rate 0.27% among 330,000;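 active = inhibition above the campaign's mean inhibition across all tested compounds plus 3 SD, cut at about 9.9% in these data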;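 also: uninfected addAB+ strain grown without phage in ampicillin broth; 0% = DMSO wells and 100% = ciprofloxacin 0.95 µg/ml wells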
AddAB inh = growth inhibition of E. coli expressing H. pylori AddAB, primary screen, AddAB inhibitor project, absorbance | inhibition, % at 11.9 µM | hit rate 0.29% among 330,000 | AID 435030, 2010; in the data active = inhibition above about 12%;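 also: 0% = vehicle wells of infected cells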
E coli growth-2 = E. coli growth inhibition, primary screen, OD600 | Escherichia coli growth, 23 h; stronger effect = lower value | OD600 absorbance (test concentration not listed) | hit rate 0.21% among 330,000 | AID 1053175, 2014;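 active = OD600 absorbance below the run mean of sample wells minus 3.6 SD, in any replicate, cut at about 0.56 in these data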
RecBCD conf = growth loss of phage-infected RecBCD+ E. coli, confirmation, RecBCD inhibitor project, absorbance, E. coli V66, T4 gene 2 phage | shares compounds with phage Ecoli inh | E. coli V66 + T4 2- phage, growth OD | inhibition, % at 11.9 µM | hit rate 45% among 890 | AID 651982, 2013;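 active = mean inhibition over triplicates exceeding the hit threshold derived in the original primary screen, cut at about 11% in these data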
Ecoli viability = E. coli viability inhibition, counter-screen for RecBCD inhibitor project, absorbance, high throughput; absorbance (OD) growth; hit rate 29% among 890; inhibition, % at 11.9 µM; shares compounds with phage Ecoli inh; in the data active = inhibition above about 20%;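 also: E. coli strain V66 grown with compound alone and no phage infection; 0% = bacteria with DMSO vehicle only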
AddAB phage OD = growth loss of phage-infected AddAB-carrying E. coli, confirmation, counter-screen for RecBCD inhibitor project, absorbance, E. coli V3065, T4 phage | shares compounds with phage Ecoli inh | E. coli expressing H. pylori AddAB + T4 phage, OD growth; gene 2 mutant T4, recBCD-deleted host | inhibition, % at 11.9 µM | hit rate 45% among 890 | AID 651984, 2013;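 active = mean inhibition above the solvent-only control wells' mean plus 3 SD, cut at about 22% in these data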;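 also: higher means less bacterial growth from phage killing when AddAB is blocked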
* marks the source's active call; other numbers are inactive results; / = no result given; ! = not confirmed by another sample.

SMILES	Tat transport	phage Ecoli inh	E coli growth-1	AddAB inh	E coli growth-2	RecBCD conf	Ecoli viability	AddAB phage OD
O=[N+]([O-])c1ccc(N2CCOCC2)c2c1no[n+]2[O-]	/	17*	/	/	/	11	13	98*
COC(=O)c1ccccc1NC(=O)N1C[C@@H]2C[C@@H](C1)c1cccc(=O)n1C2	0	1	0	5	0.71	/	/	/
CN(C)[C@@H]1C(=O)C(C(N)=O)=C(O)[C@@]2(O)C(=O)C3=C(O)c4c(O)ccc(Cl)c4[C@@](C)(O)C3C[C@@H]12 (some centres not stated)	150*	99*	/	/	/	101*	104*	105*
O=[N+]([O-])c1ccc(N2CCOCC2)c2cccnc12	-2	4	2	2	0.69	/	/	/
O=c1c2ccccc2nc(/C=C/c2ccc([N+](=O)[O-])o2)n1-c1ccc(O)cc1	-4	12*	/	/	0.67	6	9	40*
CN(C)[C@@H]1C(=O)C(C(N)=O)=C(O)[C@@]2(O)C(=O)C3=C(O)c4c(O)cccc4[C@@](C)(O)C3[C@H](O)C12 (some centres not stated)	150*!	98*	0	0	/	101*	102*	102*
O=[N+]([O-])c1oc2ccc3ccccc3c2c1CCO	-8	100*	/	/	/	104*	105*	103*
Oc1cc(Cl)c(Cl)c(Cl)c1Cl	-9	13*	/	/	/	14*	19	17
CN(C)[C@@H]1C(=O)C(C(N)=O)=C(O)[C@@]2(O)C(=O)C3=C(O)c4c(O)cccc4[C@@](C)(O)[C@H]3C[C@@H]12	/	/	-1	-1	/	/	/	/
O=C1NC(=O)C(CCc2ccncc2)(CCc2ccncc2)C(=O)N1CCc1ccc(F)cc1	7	1	-4	4	0.72	/	/	/
CC(Cc1ccccc1)NC(=O)CCCCC(=O)NC(C)Cc1ccccc1 (configuration not stated)	1	14*	0	0	/	-3	-2	-2
COCCNC(=O)Cn1cc(C(=O)c2ccccc2F)c2ccccc21	-1	44*	-1	-2	0.65	-2	-2	-3
COc1ccc(C2C3=C(CC(C)(C)CC3=O)Oc3ncn4nc(-c5ccccc5)nc4c32)cc1 (configuration not stated)	3	1	/	/	0.67	/	/	/
O=C(Cn1cc(C(=O)c2ccccc2F)c2ccccc21)NCc1ccco1	-4	0	3	2	0.66	/	/	/
Cc1cc2c(C(C)C)c(O)c(O)c(C=O)c2c(O)c1-c1c(C)cc2c(C(C)C)c(O)c(O)c(C=O)c2c1O	/	15*	/	/	/	5	5	7
CCCCn1c(O)c(/C(C)=N/NC(=O)Nc2ccccc2)c(=O)[nH]c1=O	-1	2	-1	-1	0.68	/	/	/
O=C1CN=C(c2ccc(Br)cc2)c2c(sc3c2CCCC3)N1CCN1CCCCC1	4	2	0	0	0.66	/	/	/
